The results in this text go back to PubChem BioAssay AID1259418 (Broad Institute, 2018).

About 840 (25%) of roughly 3,400 compounds were called active. Inconclusive results (about 11%) are left out. The list is a sample of the results. Entries with a potency or affinity are not part of this list. Unmarked numbers belong to inactive results.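 The calls were made as follows: active = fitted half-maximal concentration of signal decrease at or below twice the sample's top tested concentration; inconclusive = flat curve between -70 and -30 percent, or poor fit; inactive = flat within 30 percent, signal rise, or potency above limit.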

The assay can be described thus: T. gondii growth inhibition with IFN-gamma, dose response, cell-based, ME49Luc, HeLa, luciferase, 72 h (AID 1259418). The following applies: T. gondii ME49Luc in IFN-y HeLa, active compounds read low, -100% = high-dose IFN-γ control wells; at 19.5 µM unless noted.
Turning to `COc1ccc2c(c1)NC1(CCN(C(=O)Cc3ccc(C)cc3)CC1)c1cccn1-2`, the max activity is 5.57% [at 0.35 µM].

In the case of `CCCCc1ccc(Nc2ncnc3c2cnn3-c2ccc(Cl)cc2)cc1`, the max activity is -18.1% [at 5 µM].

For the compound `Cc1cccc(-c2nc(CN3CCc4c(sc5c4CCCC5)C3c3ccccc3)c(C)o2)c1` (centres undefined), the max activity is 18.5%.

As to `O=C(CC1N=C2c3ccccc3N=C(SCc3ccc(Cl)cc3)N2C1=O)NC1CCCCC1` (centres undefined), the max activity is -16.8% [at 0.35 µM].

Regarding `O=C(CCC1N=C2c3ccccc3N=C(SCc3ccccc3F)N2C1=O)NCc1ccc2c(c1)OCO2` (centres undefined), the max activity was 17.7% [at 0.16 µM].

`Cc1ccc(CSC2=Nc3ccccc3C3=NC(CC(=O)NCc4cccs4)C(=O)N23)cc1` (centres undefined): the max activity is 21.6% [at 2.6 µM].

On to `O=C(CCC1N=C2c3ccccc3N=C(SCc3ccc(Cl)cc3)N2C1=O)NCc1ccc2c(c1)OCO2` (centres undefined), for which the max activity was -24.4% [at 0.35 µM].

In the case of `O=C(CCC1N=C2c3ccccc3N=C(SCc3ccc(F)cc3)N2C1=O)NCc1cccs1` (centres undefined), the max activity is 11.9% [at 1.35 µM].

`Cc1ccc2c(c1)cc(S(=O)(=O)c1ccccc1)c(=O)n2CC(=O)NC1CCCC1`: the max activity is -10.6% [at 0.35 µM].

As to `COc1ccc(CNC(=O)Nc2ccc(-c3nc(-c4ccccc4)co3)cc2)cc1`, the max activity was 134%.

Consider `O=C(Cc1ccccc1)N1CCC2(CC1)Nc1cc(F)ccc1-n1cccc12`, for which the max activity was 8.98% [at 0.68 µM].

Consider `COc1ccccc1CNC(=O)CCC1N=C2c3ccccc3N=C(SCC#N)N2C1=O` (centres undefined), for which the max activity is 14.4% [at 1.35 µM].

As for `C=CCNc1ncnc2c1cnn2-c1ccc(Cl)cc1`, the max activity is 134% [at 0.35 µM].

As for `CCOC(=O)CC(=O)Nc1ccc(-c2nc(-c3cc(C)ccc3C)co2)cc1`, the max activity is -6.71% [at 0.35 µM].

Take `CCC(C(=O)N1CCC2(CC1)Nc1ccc(C)c(C)c1-n1cccc12)c1ccccc1` (centres undefined): the max activity is 8.62% [at 2.6 µM].

Regarding `CCOC(=O)C1CCCN(C(=O)Cn2cccc2-c2nc(-c3ccc(C)cc3)cs2)C1` (centres undefined), the max activity is -28.8%.

With `CCOC(=O)C1CCN(C(=O)Cn2cccc2-c2nc(-c3ccc(C)cc3)cs2)CC1`, the max activity was 11.7%.

With `Cc1ccc(-c2csc(-c3cccn3CC(=O)N3CCC(N4CCCCC4)CC3)n2)cc1`, the max activity was 6.16% [at 0.16 µM].

For `CCN1CCCC1CNC(=O)Cn1cccc1-c1nc(-c2ccccc2)cs1` (centres undefined), the max activity is -11%.

With `COCCN1CCc2nc(SCc3nc(-c4ccc(OC)c(OC)c4)oc3C)[nH]c(=O)c2C1`, the max activity is 34.3% [at 10 µM].

Regarding `CN1C(=O)CCc2cc(NC(=O)c3cccs3)ccc21`, the max activity is 71.4%.

Consider `Cc1ccc(C)c(NC(=O)N2CCN(Cc3nc(-c4ccccc4C)oc3C)CC2)c1`, for which the max activity was 4.41% [at 2.6 µM].

`COc1cccc(C(=O)Nc2ccc(-c3nc(-c4cc(C)ccc4C)co3)cc2)c1`: the max activity is 7.15% [at 0.16 µM].

`Cc1nnc(N2C[C@@H](Oc3ncccc3F)[C@@H]3OCCC[C@@H]32)s1`: the max activity is 9.8%.

For the compound `COc1ccc(-c2nc3c(s2)CN(S(=O)(=O)c2ccc(OC)cc2)CC3)cc1`, the max activity is 12.4%.

Consider `COc1ccc(-c2nc3c(s2)CN(S(=O)(=O)c2ccc(C)cc2)CC3)cc1`, for which the max activity is 9.64% [at 10 µM].

On to `COc1ccc(S(=O)(=O)N2CCc3nc(-c4ccc(C)cc4)sc3C2)cc1`, for which the max activity was -4.65% [at 2.6 µM].

As to `COc1cccc(-c2nc3c(s2)CN(S(=O)(=O)c2ccc(C)c(C)c2)CC3)c1`, the max activity is -17.2% [at 10 µM].

Take `Cc1ccc(C)c(-c2coc(-c3ccc(NC(=O)COc4ccc(F)cc4)cc3)n2)c1`: the max activity was 15.1%.

`N#Cc1ccc(S(=O)(=O)N2CCC(N3CCOCC3)CC2)cc1`: the max activity was -17.4% [at 0.35 µM].

Turning to `CCc1ccccc1NC(=O)CN1CCC2(CC1)N=C(c1ccc(Cl)cc1)C(=O)N2`, the max activity was 13%.

Consider `Cc1nc(-c2ccc(F)cc2)sc1-c1ccc(SCc2ccc(C(F)(F)F)cc2)nn1`, for which the max activity is 6.62% [at 0.68 µM].

Take `COc1ccccc1NC(=O)CN1CCC2(CC1)N=C(c1ccc(F)cc1)C(=O)N2`: the max activity is 11.3%.

Turning to `Cc1oc(-c2ccccc2)nc1CN(c1ccccc1)S(=O)(=O)c1cccs1`, the max activity was 8.04% [at 0.68 µM].

Turning to `Cc1ccc(N(Cc2nc(-c3ccc(OC(C)C)cc3)oc2C)S(=O)(=O)c2cccs2)cc1`, the max activity was -11.4% [at 0.68 µM].

Regarding `Cc1ccc(-c2nc(CN(c3ccc(C)cc3)S(=O)(=O)c3cccs3)c(C)o2)cc1`, the max activity is 12.6% [at 0.16 µM].

Turning to `COc1ccccc1-c1nc(CSc2nc3c(c(=O)[nH]2)CN(Cc2ccc(F)cc2)CC3)c(C)o1`, the max activity is 38.6% [at 5 µM].

As to `Cc1ccc2c(c1C)-n1cccc1C1(CCN(C(=O)c3cccc(N(C)C)c3)CC1)N2`, the max activity is -17.3% [at 0.35 µM].

On to `COCCC(=O)N1C[C@H](OCc2ccccn2)[C@@H]2COC[C@@H]21`, for which the max activity was 46.2%.

In the case of `COc1ccc(CCC(=O)N2CCC[C@@H]2C(=O)NCCc2csc(-c3ccccc3)n2)cc1`, the max activity was 15.9% [at 2.6 µM].

On to `COCCN1CCc2nc(SCc3nc(-c4ccc(C)cc4)oc3C)[nH]c(=O)c2C1`, for which the max activity is -13.7% [at 2.6 µM].

`COc1ccc(-c2nc(Cn3nnc(-c4nc(-c5cccc(C(F)(F)F)c5)no4)c3C)c(C)o2)cc1`: the max activity was -6.58% [at 5 µM].

Consider `CCOc1ccc(NC(=O)Nc2ccc(-c3nc(-c4cccc(Br)c4)co3)cc2)cc1`, for which the max activity is 4.75% [at 10 µM].

For the compound `COc1ccc(-c2nc(Nc3cc(F)ccc3F)c3ccccc3n2)cc1`, the max activity was 38%.

Turning to `COc1cccc(-c2nc3c(s2)CN(S(=O)(=O)c2ccc(F)cc2)CC3)c1`, the max activity was 19.6%.

With `COc1ccc(-c2nc3c(s2)CN(S(=O)(=O)c2ccc(CC(C)C)cc2)CC3)cc1`, the max activity was -5.7% [at 10 µM].

With `CCOC(=O)C1CCC(CNC(=O)Nc2ccc(-c3nc(-c4cc(C)ccc4C)co3)cc2)CC1` (centres undefined), the max activity is 10.8% [at 0.16 µM].

In the case of `Cc1cc(C2CCCN2C(=O)Cn2nc(C(F)(F)F)cc2C)on1` (centres undefined), the max activity is 9.62% [at 0.16 µM].

On to `Cc1ccc(-c2coc(-c3ccc(NC(=O)NC4CCCC4)cc3)n2)c(C)c1`, for which the max activity was 13.7%.

In the case of `Cc1nc(OCC(=O)Nc2ccccc2F)c2ccccc2n1`, the max activity is 19.1% [at 0.16 µM].

Regarding `COCCN1CCc2nc(SCc3nc(-c4cccc(C)c4)oc3C)[nH]c(=O)c2C1`, the max activity is 12% [at 0.16 µM].

As for `Cc1ccc(C)c(NC(=O)CN2CCC3(CC2)N=C(c2cccc(F)c2)C(=O)N3)c1`, the max activity was -32.1%.

With `CCN1CCn2c(-c3cccc(F)c3)cnc2C12CCN(c1ncccn1)CC2`, the max activity is 40.4%.

For the compound `COc1ccc(-c2nc(NC(C)c3ccccc3)c3ccccc3n2)cc1` (centres undefined), the max activity is 18.4% [at 5 µM].

With `COc1ccc(C(=O)N2CCC3(CC2)Nc2ccc(C)c(C)c2-n2cccc23)c(OC)c1`, the max activity is -29.7% [at 0.16 µM].

For the compound `Cc1ccc(C)c(-c2coc(-c3ccc(NC(=O)c4ccc(Br)o4)cc3)n2)c1`, the max activity is 9.77% [at 10 µM].

For `COCCN1CCc2c(cnc(-c3cccnc3)c2C(=O)O)C1`, the max activity was 17.7% [at 2.6 µM].

Turning to `O=C(NCc1ccc(F)cc1F)c1cc(-c2cnc(N3CCCC3)nc2)cn1CC1CC1`, the max activity was -11.3% [at 0.038 µM].

On to `CN1C(=O)CCc2cc(NC(=O)c3cccnc3)ccc21`, for which the max activity was -16.3% [at 0.16 µM].

`COc1ncccc1NC(=O)c1cc(-c2cnc(N3CCCC3)nc2)cn1CC1CC1`: the max activity was 6%.

Turning to `COC(=O)[C@@H]1C[C@@H](N(C)C)CN1S(=O)(=O)c1c(C)ccc2nsnc12`, the max activity is 25.5%.

Regarding `Cc1ccc(-c2coc(-c3ccc(NC(=O)COc4ccc(F)cc4)cc3)n2)cc1`, the max activity was -52.1% [at 0.68 µM].

For `O=C(NCc1ccc(F)cc1)Nc1ccc(-c2nc(-c3ccccc3)co2)cc1`, the max activity was 16.3% [at 1.35 µM].

On to `COc1cccc(C(=O)N2CCC(C(=O)NCCc3csc(-c4ccccc4)n3)CC2)c1`, for which the max activity was -23.1%.

For `COc1ccc(C(=O)N2CCC(C(=O)NCCc3csc(-c4ccccc4)n3)CC2)cc1`, the max activity was 12.2% [at 0.16 µM].

`CCOC(=O)C1CCN(C(=O)c2ccc(-c3csc(C4CC4)n3)cc2)CC1`: the max activity is 40.1%.

For the compound `COc1ccc(-c2nc(N3CCN(c4cccc(C)c4)C(C)C3)c3ccccc3n2)cc1` (centres undefined), the max activity is 60.7%.

As to `Cc1ccc(-c2nc(Cn3nnc(-c4nc(-c5ccc(C(F)(F)F)cc5)no4)c3C)c(C)o2)cc1`, the max activity is 11.8% [at 0.35 µM].

With `CCc1nc(OCC(=O)Nc2ccccc2C)c2ccccc2n1`, the max activity was 13% [at 0.16 µM].

On to `O=C(CCC1N=C2c3ccccc3N=C(SCc3ccccc3Cl)N2C1=O)NCc1ccco1` (centres undefined), for which the max activity is 35.4% [at 10 µM].

With `CCOC(=O)c1ccc(NC(=O)Nc2ccc(-c3nc(-c4ccc(C)cc4C)co3)cc2)cc1`, the max activity is 15.1% [at 0.16 µM].

With `CCOc1ccc(NC(=O)Nc2ccc(-c3nc(-c4ccccc4)co3)cc2)cc1`, the max activity was 55.1%.

For `COc1ccc2c(c1)NC1(CCN(C(=O)c3ccc(Br)o3)CC1)c1cccn1-2`, the max activity was 8.21% [at 0.35 µM].

As to `CC(C)(C)NC1=NCCNC12CCN(S(=O)(=O)c1ccc3c(c1)CCCC3)CC2`, the max activity is -19.2% [at 0.35 µM].
